{
  "source": "PubChem BioAssay AID720607",
  "about": "(Broad Institute, 2013)",
  "test": "CCRF-CEM leukemia cell viability loss, dose response, HRAS target identification, CellTiter-Glo ATP luminescence, 8/24/48 h, dry powder (AID 720607)",
  "conditions": "8-48 h, at 35 µM (top of the series)",
  "note": "Inconclusive results are not listed. A number with no mark means an inactive call.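 The calls were made as follows: active = compounds that lower cell viability with a fitted half-maximal potency within a set limit tied to top dose; inconclusive = flat fitted activity from -70 to -30, or unreliable fit; inactive = flat near zero, opposite effect, or weaker potency.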",
  "data": [
    {"smiles": "Cc1onc(C(=O)N2CCN(C(c3ccncc3)c3ccncc3)CC2)c1[N+](=O)[O-]", "values": [
      {"measurement": "activity change, negative = cytotoxicity", "value": -4.38, "unit": "%"}
    ]}
  ]
}
